Where “and” joins values, the source holds several entries; their conditions need not be identical. Equal values may be shown once. In all, about 5,500 compounds went through this assay and about 2,000 (36%) were called active. Not shown: some 18% with an inconclusive outcome. Rule as the data show it: active = normalized growth mostly below about 0.91 (no sharp cut-off); inconclusive = no clear call, values can overlap the other calls; inactive = mostly above about 0.92. This is one part of the list.
Assay: chemical genetic growth profiling, strain panel (AID 1159580);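 also: tested at 20 µM; growth read once vehicle control cultures reached saturation at 30 °C; 1 = growth at the plate median or of vehicle wells; lower values mean less growth of the strain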
Conditions: S. cerevisiae deletion strains, growth OD

Measured: normalized growth

CCS(=O)(=O)CCn1c([N+](=O)[O-])cnc1C
inactive: locus YAL013W, strain DEP1, hits give low values 1.03 | locus YAL021C, strain ccr4, hits give low values 0.999 | locus YAL026C, strain drs2, hits give low values 0.995 | locus YAL030W, strain snc1, hits give low values 1.01 | locus YBL061C, strain skt5, hits give low values 1.01 | locus YBR009C, strain hhf1, hits give low values 0.962 | locus YBR021W, strain FUR4, hits give low values 1.01 | locus YBR023C, strain chs3, hits give low values 0.998 | locus YBR171W, strain sec66, hits give low values 1 | locus YBR229C, strain ROT2, hits give low values 1.01 | locus YBR231C, strain swc5, hits give low values 1 | locus YBR279W, strain paf1, hits give low values 0.985 | locus YCL011C, strain gbp2, hits give low values 1 | locus YCL016C, strain dcc1, hits give low values 1.02 | locus YCL029C, strain bik1, hits give low values 1.01 | locus YCL061C, strain MRC1, hits give low values 1.01 | locus YCL069W, strain vba3, hits give low values 0.974 | locus YCR088W, strain abp1, hits give low values 0.986 | locus YDL005C, strain med2, hits give low values 1.01 | locus YDL035C, strain GPR1, hits give low values 1.04 | locus YDL040C, strain nat1, hits give low values 0.995 | locus YDL074C, strain BRE1, hits give low values 1.06 | locus YDL101C, strain DUN1, hits give low values 1.01 | locus YDL134C, strain PPH21, hits give low values 1 | locus YDL185W, strain tfp1, hits give low values 1.02 | locus YDL192W, strain arf1, hits give low values 1.01 | locus YDR001C, strain nth1, hits give low values 0.991 | locus YDR069C, strain doa4, hits give low values 0.977 | locus YDR101C, strain arx1, hits give low values 1.01 | locus YDR137W, strain rgp1, hits give low values 0.957 | locus YDR150W, strain NUM1, hits give low values 1.02 | locus YDR159W, strain sac3, hits give low values 0.965 | locus YDR162C, strain NBP2, hits give low values 1.02 | locus YDR195W, strain ref2 0.952 | locus YDR297W, strain sur2, hits give low values 1 | locus YDR318W, strain mcm21, hits give low values 1.04 | locus YDR334W, strain swr1, hits give low values 0.966 | locus YDR335W, strain msn5, hits give low values 0.993 | locus YDR388W, hits give low values 1.01 | locus YDR392W, strain spt3, hits give low values 1.02 | locus YDR502C, strain sam2, hits give low values 1.01 | locus YEL003W, strain gim4, hits give low values 0.995 | locus YEL037C, strain rad23, hits give low values 0.981 | locus YEL061C, strain CIN8 (second series), hits give low values 0.998 | locus YEL061C, strain CIN8, hits give low values 1.01 | locus YER015W, strain faa2, hits give low values 1 | locus YER016W, strain bim1, hits give low values 1.01 | locus YER110C, hits give low values 1.02 | locus YER111C, strain swi4, hits give low values 1.02 | locus YER155C, strain BEM2 (second series), hits give low values 0.99 | locus YER155C, strain BEM2, hits give low values 0.996 | locus YER167W, strain BCK2, hits give low values 1.05 | locus YFR010W, strain ubp6, hits give low values 0.967 | locus YGL078C, strain dbp3, hits give low values 1 | locus YGL086W, strain mad1, hits give low values 1.05 | locus YGL167C, strain pmr1, hits give low values 0.994 | locus YGL173C, strain kem1, hits give low values 1.02 | locus YGL227W, strain vid30, hits give low values 1 | locus YGL240W, strain doc1, hits give low values 0.977 | locus YGL248W, strain PDE1, hits give low values 1 | locus YGL253W, strain hxk2, hits give low values 0.997 | locus YGR078C, strain PAC10, hits give low values 1.03 | locus YGR135W, strain pre9, hits give low values 1.01 | locus YGR229C, strain SMI1, hits give low values 1.02 | locus YGR252W, strain gcn5, hits give low values 1.01 | locus YHR013C, strain ard1, hits give low values 1.04 | locus YHR027C, strain rpn1, hits give low values 1.01 | locus YHR030C, strain SLT2, hits give low values 1.01 and 0.981 | locus YHR079C, strain IRE1 (second series), hits give low values 1.02 | locus YHR079C, strain IRE1, hits give low values 0.957 | locus YHR094C, strain hxt1, hits give low values 1.01 | locus YHR129C, strain ARP1, hits give low values 1.01 | locus YHR142W, strain chs7, hits give low values 1.01 | locus YHR200W, strain rpn10, hits give low values 1.02 | locus YIL066C, strain RNR3, hits give low values 1.02 | locus YIL073C, strain SPO22, hits give low values 1.1 | locus YIL125W, strain kgd1, hits give low values 1.01 | locus YIR030C, strain dcg1, hits give low values 1.01 | locus YJL092W, strain hpr5, hits give low values 1 | locus YJL095W, strain BCK1 (second series), hits give low values 0.989 | locus YJL095W, strain BCK1, hits give low values 1.02 and 0.959 | locus YJL115W, strain asf1, hits give low values 0.98 | locus YJL129C, strain trk1, hits give low values 1 | locus YJL134W, strain LCB3, hits give low values 1.01 | locus YJL154C, strain vps35, hits give low values 0.984 | locus YJL164C, strain tpk1, hits give low values 1 | locus YJL166W, strain qcr8, hits give low values 0.996 | locus YJL168C, strain set2, hits give low values 1.01 | locus YJL187C, strain SWE1 (second series), hits give low values 1.01 | locus YJR043C, strain POL32, hits give low values 1.08 | locus YJR066W, strain TOR1, hits give low values 0.945

— PubChem BioAssay AID1159580 (chemical genetic matrix, 2015)
